Test results from PubChem BioAssay (Tox21).
Results filed as inconclusive are left out. A number with no mark means an inactive call. Activity calls are given as the source filed them. Calls follow the shape of the dose curve; as a rule, active = well fitted cell-killing curve with a large enough effect in the repeat runs; inconclusive = weak or mixed curves, or effect the other way; inactive = flat fitted curve, though single readings scatter.

Assay: cAMP Responsive Elements (CRE) small molecule agonists, cell-based qHTS assay: qHTS cell viability counter screen (AID 2060914);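 also: viability read after 3 h of compound exposure; nearly all actives have a fitted effect of over 50% in size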
Conditions: CRE-bla HEK293T viability, CellTiter-Glo luminescence, 5 h; series mostly up to 92.4 µM; activity change, negative = cytotoxicity: at the top concentration
Description: National Center for Advancing Translational Sciences [NCATS]
Division of Preclinical Innovation [DPI]
U.S. Environmental Protection Agency [EPA]
National Institutes of Environmental Health Sciences [NIEHS]
National Toxicology Program [NTP]
U.S. Food and Drug Administration [FDA]
CREB (cyclic-AMP Responsive Element Binding Protein) is a cellular transcription factor. It binds to certain DNA sequences called cAMP Responsive Elements (CRE) and regulates the transcription of the genes. […] This cell line can be used to find agonists/antagonists of the cyclic AMP signaling pathway. The activation of the report gene under culture conditions can be detected by fluorescence intensity. This cell line has been used to screen the Tox21 10K compound library to identify agonists that induce oxidative stress. The cytotoxicity of the Tox21 compound library against the CRE-bla cell line was tested in parallel by measuring the cell viability using CellTiter-Glo assay (Promega, Madison, WI) in the same wells.
Tox21 Assay Protocol Summary:
CRE-bla Hek 293T cells were suspended in assay medium (DMEM containing 10% dialyzed FBS, 0.1 mM NEAA, 1 mM sodium pyruvate and 25 mM HEPES) and dispensed at 2,000 cells/5 uL /well into 1536-well black wall/clear bottom plates using a Multidrop Combi (ThermoFisher Scientific, Waltham, MA) dispenser. After the assay plates were incubated at 37 C/5% CO2 for 18 hrs, 23 nL of compounds dissolved in DMSO, positive controls or DMSO only was transferred to the assay plate by a pintool workstation (Kalypsys, San Diego, CA). After the plates were incubated at 37 C/5% CO2 for 3 hrs, 1 uL of LiveBLAzer B/G FRET substrate (Invitrogen, Carlsbad, CA) was added to each well using Bioraptr Flying Reagent Dispenser (FRD, Aurora Discovery, San Diego, CA). The plates were incubated at room temperature for 2 h, then fluorescence intensities were measured using an Envision plate reader (PerkinElmer, Shelton, CT) at Excitation 405nm, Emission 460nm and 530nm. The % activity was determined from the ratio of 460nm/530nm. For cell viability readout that measures cytotoxicity, 4 uL /well of CellTiter-Glo reagent was added into the assay plates using Bioraptr FRD. After 30 min incubation at room temperature, the luminescence intensity in the assay plates was measured using a ViewLux (PerkinElmer, Shelton, CT) plate reader.
% is scaled to controls: 0 for no effect and ±100 for the full control effect.

Structure (SMILES)	Potency	activity change, negative = cytotoxicity
OCCc1ccccc1	inactive	–
O=C[O][Al]([O]C=O)[O]C=O	–	0.453%
CCN(CC)CCNC(=O)c1cc(S(C)(=O)=O)ccc1OC	–	1.94% [at 42.5 µM]
CCN(CC)CCCN(c1ccccc1)C1Cc2ccccc2C1	–	-2.03% [at 42.5 µM]
COCCCN	inactive	–
O=c1[nH]cc(F)c(=O)[nH]1	inactive	–
O=S(=O)(O)CCCN1CCOCC1	–	1.45%
Cc1nc(Nc2ncc(C(=O)Nc3c(C)cccc3Cl)s2)cc(N2CCN(CCO)CC2)n1	–	-12.7% [at 42.5 µM]
CC(=O)OCC(=O)[C@@]12OC(C)(C)O[C@@H]1C[C@H]1[C@@H]3C[C@H](F)C4=CC(=O)C=C[C@]4(C)[C@@]3(F)[C@@H](O)C[C@@]12C	–	-4.71% [at 42.5 µM]
Brc1cc(-c2ccc(Br)c(Br)c2Br)cc(Br)c1Br	–	-10.5% [at 42.5 µM]
ClC/C=C/CCl	inactive	–
CN(C)C(=O)C(CCN1CCC(O)(c2ccc(Cl)cc2)CC1)(c1ccccc1)c1ccccc1	–	-0.587% [at 42.5 µM]
CCCC(=O)C(C)=O	–	13.1%
CN(C)Cc1ccccc1O	–	-7.49%
C#C[C@]1(O)CC[C@H]2[C@@H]3CCC4=Cc5oncc5C[C@]4(C)[C@H]3CC[C@@]21C	inactive	–
CO[C@H]1C=CO[C@@]2(C)Oc3c(C)c(O)c4c(O)c(cc(O)c4c3C2=O)NC(=O)/C(C)=C\C=C/[C@H](C)[C@H](O)[C@@H](C)[C@@H](O)[C@@H](C)[C@H](OC(C)=O)[C@@H]1C	–	4.94%
COc1cc2ncnc(Nc3ccc(F)c(Cl)c3)c2cc1OCCCN1CCOCC1	–	0% [at 42.5 µM]
Cc1c(N)cccc1C(F)(F)F	–	-8.53% [at 42.5 µM]
NCC(=O)CCC(=O)O	–	-1.29% [at 42.5 µM]
CCC(C(=O)OCCN(CC)CC)c1ccccc1 (stereo not given)	–	-1.45% [at 42.5 µM]

Structure (SMILES)	Potency	activity change, negative = cytotoxicity
CC/C=C\CCCCO	–	2.67%
CSc1cnc(C)cn1	–	4.65% [at 240 µM]
NC(N)=Nc1nc(CSCC/C(N)=N/S(N)(=O)=O)cs1	inactive	–
CC(COC(=O)c1ccccc1)OC(=O)c1ccccc1 (stereo not given)	–	0.0915%
C[C@]12CCC(=O)C=C1CC[C@@H]1[C@@H]2CC[C@@]2(C)[C@H]1CC[C@]2(O)C(=O)CO	–	0.0809% [at 42.5 µM]
CCOC(C)(C)C	–	0.443%
CCCCc1ccc(Cl)cc1	–	-1.79%
COc1ccnc(CS(=O)c2nc3ccc(OC(F)F)cc3[nH]2)c1OC (stereo not given)	–	-10% [at 42.5 µM]
N=C1C=CC(=C(c2ccc(N)cc2)c2ccc(N)cc2)C=C1	–	-18.4%
C=C/C(C)=C/C/C=C(\C)CCC=C(C)C	–	3.37%
CCCCCC/C=C\CCCCCCCC(=O)O	–	9.01%
CCOC(=O)CC(=O)c1cc(F)c(Cl)nc1Cl	–	-12.1%
CCCCCCOc1ccc(O)cc1	–	-13.1%
O=CO	–	-4.64% [at 8.39 µM]
Cn1cnc2c(=O)[nH]c(N)nc21	–	3.55%
CC(C)(Oc1ccc(CCNC(=O)c2ccc(Cl)cc2)cc1)C(=O)O	inactive	–
CCCCCCCCCCCCCCBr	–	-2.08%
Cc1c(O)cccc1O	–	7.33%
O=P(OC(CCl)CCl)(OC(CCl)CCl)OC(CCl)CCl	inactive	–
c1ccc2scnc2c1	inactive	–
